Only some compounds are listed: those with a hit (about 8% of all), similar ones and a draw of the others.
ELG1 DNA repair: blocks ELG1-dependent DNA repair in HEK293T cells | HEK293T ELG1-luciferase reporter, luminescence, 16 h; DNA damage induced by 5-fluorouridine | Potency, µM (series often up to 46.1 µM), most hits filed as inhibitors | 330,000 compounds, 2.3% hits | AID 504467; note: nearly all actives have a fitted effect of over 55% in size
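Cells (2,000 per well) received 5-fluorouridine plus test compound or DMSO and were incubated 16 hr at 37 °C, 5% CO2. Luciferase activity was read by luminescence 30 min after ONE-Glo addition; signal suppression marked inhibition of damage-induced ELG1 function.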
TSHR antagonist: blocks TSH signaling through the human TSH receptor | TSHR-expressing cells, TSH-stimulated cAMP HTRF, 2 h; stronger effect = lower value | AID 504810 | activity change, negative = inhibition, % at 11.5 µM | 330,000 compounds, 0.2% hits;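 active = activity change below a set negative limit, meaning inhibition stronger than a set level, cut at about -70% in these data; inconclusive = activity change between two set negative limits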
Target sequence (P16473 whole entry, looked up): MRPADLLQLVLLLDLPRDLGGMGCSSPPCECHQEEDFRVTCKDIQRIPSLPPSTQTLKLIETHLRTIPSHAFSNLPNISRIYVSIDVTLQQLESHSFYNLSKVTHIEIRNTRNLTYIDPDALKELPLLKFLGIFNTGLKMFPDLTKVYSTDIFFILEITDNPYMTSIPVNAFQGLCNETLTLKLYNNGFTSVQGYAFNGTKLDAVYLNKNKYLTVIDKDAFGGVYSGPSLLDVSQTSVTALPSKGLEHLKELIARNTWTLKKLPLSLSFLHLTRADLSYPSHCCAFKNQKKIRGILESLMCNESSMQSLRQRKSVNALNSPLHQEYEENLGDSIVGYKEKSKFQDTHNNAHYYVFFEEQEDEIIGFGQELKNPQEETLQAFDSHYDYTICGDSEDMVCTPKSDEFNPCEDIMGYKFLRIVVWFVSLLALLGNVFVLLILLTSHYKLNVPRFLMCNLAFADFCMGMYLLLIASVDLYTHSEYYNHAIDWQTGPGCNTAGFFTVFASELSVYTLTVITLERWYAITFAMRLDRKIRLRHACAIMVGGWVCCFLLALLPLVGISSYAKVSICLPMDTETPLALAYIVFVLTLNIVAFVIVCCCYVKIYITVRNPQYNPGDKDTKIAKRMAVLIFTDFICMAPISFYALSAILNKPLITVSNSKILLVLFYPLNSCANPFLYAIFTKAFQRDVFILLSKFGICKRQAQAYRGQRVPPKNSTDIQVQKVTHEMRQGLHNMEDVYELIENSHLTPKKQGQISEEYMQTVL
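Cell-based HTRF cAMP assay; TSHR cells + compound, TSH EC80 (4nM final), 2 h, 37 deg C. Lysis with anti-cAMP cryptate and cAMP-d2, 30 min RT, read 665/620 nm.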
FBPA coupling cs: coupling enzyme interference in Giardia aldolase counter-screen; 290,000 compounds, 0.67% hits; activity change, negative = inhibition, % at 58.2 µM, hits read low; coupling enzyme system counterscreen, AmpLite Red fluorescence; AID 2472; in the data active = activity change below about -30%
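Coupling enzymes only (glyceraldehyde-3-phosphate) + compound, at 57.5 uM final, 10 min RT; add substrate/coupling/AmpLite Red mix, 20 min RT; fluorescence ex 525/em 598 nm. Actives flag coupling-system interference.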
VP16 counter: Gal4-VP16 reporter inhibition counter-screen. Drosophila S2 Gal4-VP16 UAS-luciferase, luminescence, 20 h. Potency, µM (series often up to 53.6 µM), hits mostly inhibitors. 310,000 compounds, 3.5% hits. AID 2546;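 note: Gal4-VP16 expression switched on by copper sulfate through the metallothionein promoter; nearly all actives have a fitted effect of over 50% in size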
RORg inh: inhibitors of mouse ROR gamma transcriptional activity; AID 2551; Potency, µM (doses to about 53.6 µM), usual class: inhibitors; 310,000 compounds, 5.4% hits; Drosophila S2 Gal4-RORgamma UAS-luciferase reporter, 20 h; P51450; note: nearly all actives have a fitted effect of over 60% in size
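Drosophila S2 cells stably expressing Gal4-DBD/mouse RORγ fusion under metallothionein promoter plus UAS-luciferase; compound 1 h, then 700 uM CuSO4 induction for 20 h at ambient temperature; inhibition read as reduced luminescence.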
Each line names hits and unclear results; the compound was inactive in the other large screens. Unless noted, calls come from the whole dose curve; as a rule, active = well fitted curve in the direction sought with a large enough effect; inconclusive = small, poorly fitted or top-dose-only effect, or another doubt; inactive = no such curve, though single readings can be large; an effect the other way counts as inactive or inconclusive.

COc1ccccc1-c1ccc2nnc(SC)n2n1	ELG1 DNA repair inconclusive, RORg inh inconclusive
NC(=S)N/N=C/c1c[nH]c2ccc(OCc3ccccc3)cc12	ELG1 DNA repair inconclusive, VP16 counter 4.5µM, RORg inh 5µM
O=C(CSc1nnc(SCc2cccc3ccccc23)s1)N/N=C/c1c[nH]c2ccccc12	ELG1 DNA repair inconclusive
COc1ccc(/C=C2\CCCc3c2nc2ccccc2c3C(=O)OCC(=O)c2c(N)n(C)c(=O)n(C)c2=O)cc1	ELG1 DNA repair 3.3µM
COc1ccc(-c2nc3ccccc3c(=O)n2-c2c(C)n(C)n(-c3ccccc3)c2=O)cc1	ELG1 DNA repair inconclusive
CCN1CCN(C(c2cccs2)C(C)NC(=S)NC2CCCCC2)CC1 (stereo unspecified)	none
COc1ccc(-c2ccc(C3C4C=CCC(C)C4C(=O)N3Cc3ccccc3)c(F)c2)cc1OC (stereo unspecified)	none (no result: ELG1 DNA repair, TSHR antagonist)
O=C(Nc1cccnc1)c1ccc(Cl)c(S(=O)(=O)N2CCCCCC2)c1	ELG1 DNA repair 21µM, RORg inh inconclusive
CCO[C@H](c1cc(OC)cc([N+](=O)[O-])c1OC)[C@H](C)/C=C\CC(=O)OC	none (no result: ELG1 DNA repair, TSHR antagonist)
COC(=O)c1cc(Sc2cccc(Cl)c2Cl)ccn1	VP16 counter 11µM, RORg inh inconclusive
CCn1c(=O)n(C2=C(CO)CN(CC3CCCCCCC3)CC2)c2ccccc21	none (no result: ELG1 DNA repair, TSHR antagonist)
COCCNc1c2c(nc3c(-c4ccccc4)c(C)nn13)CCCC2	ELG1 DNA repair inconclusive, RORg inh inconclusive
COc1cc(/C=C(/C#N)C(=O)Nc2ccccc2)c(Br)cc1OCc1ccc(C(=O)O)cc1	ELG1 DNA repair inconclusive, RORg inh inconclusive
COc1ccc(C(=O)O/N=C(\N)c2ccccc2)cc1	ELG1 DNA repair inconclusive, VP16 counter inconclusive, RORg inh inconclusive
Cc1cc(OCCCCn2ccnc2)cc(C)c1Cl	RORg inh 12.6µM
Cc1cc(Cl)cc(C)c1OCCCCn1ccnc1	RORg inh 11.2µM
O=C(CN(Cc1ccc(F)cc1)C(=O)CNS(=O)(=O)c1ccc(Cl)cc1)NCC1CCCO1 (stereo unspecified)	none
Oc1cc2cc(CCN3CCN(c4nsc5ccccc45)CC3)c(Cl)cc2[nH]1	RORg inh inconclusive (no result: ELG1 DNA repair, TSHR antagonist, FBPA coupling cs)
Cc1ccc(S(=O)(=O)N2C[C@@H]3CCCC[C@@H]3[C@@H](C)[C@H]2c2cn(Cc3ccccc3)c3ncccc23)cc1	ELG1 DNA repair inconclusive (no result: FBPA coupling cs, VP16 counter, RORg inh)
CCOc1cc(/C=N/NC(=O)c2ccccc2OCc2ccc(F)cc2)ccc1O	ELG1 DNA repair 5.8µM (no result: FBPA coupling cs, VP16 counter, RORg inh)
Cc1onc(-c2ccccc2Cl)c1C(=O)N1CCCC1	none
C=CCN=c1scc(C)n1/N=C/c1ccc(O)c(O)c1	ELG1 DNA repair inconclusive, RORg inh 18µM
COCCCNc1nc(SCc2ccccc2)nc2sc3c(c12)CCC3	ELG1 DNA repair inconclusive, RORg inh 11.2µM
COc1ccc(C(=O)Nc2ccc(OC)c([N+](=O)[O-])c2)cc1Br	none
CN(c1ccccc1)S(=O)(=O)c1ccc(NC(=S)NC(=O)C2CC2)cc1	VP16 counter inconclusive, RORg inh 11µM
Cc1ccccc1NC(=O)c1ccc(F)c(S(=O)(=O)N2CCN(c3ccccn3)CC2)c1	ELG1 DNA repair 23µM, VP16 counter inconclusive, RORg inh inconclusive
O=C(COc1ccccc1[N+](=O)[O-])Nc1cccc(S(=O)(=O)N2CCCC2)c1	ELG1 DNA repair 16µM (no result: FBPA coupling cs, VP16 counter, RORg inh)
O=C(CCCCl)NC(=S)Nc1cc(C(F)(F)F)ccc1N1CCOCC1	VP16 counter inconclusive, RORg inh 7.9µM
Cc1cc(NS(=O)(=O)c2cn(C)nc2C)no1	none (no result: VP16 counter, RORg inh)
O=C(Nc1cccc(S(=O)(=O)Nc2ccc(Cl)cc2)c1)c1ccc(Cl)nc1	ELG1 DNA repair inconclusive, VP16 counter 3.16µM, RORg inh inconclusive
Cc1cccc(C(=O)NC(=S)Nc2ccc(N3CCOCC3)cc2)c1	VP16 counter 7.08µM, RORg inh 3.98µM
Cc1csc(Nc2ccccc2C(F)(F)F)n1	none (no result: FBPA coupling cs)
COc1ccc(-c2noc(CN(Cc3nccn3C)C(C)C)n2)cc1	RORg inh inconclusive
C/C=C/c1ccc(OCC(=O)N2CCc3cc(OC)c(OC)cc3C2)c(OC)c1	none
COc1ccccc1CN(Cc1nc2ccccc2c(=O)[nH]1)C(=O)Nc1ccccc1	ELG1 DNA repair inconclusive, VP16 counter inconclusive, RORg inh 10µM
NS(=O)(=O)c1ccc(CNC(=O)c2ccc(C(=O)c3ccccc3)cc2)cc1	none (no result: FBPA coupling cs, VP16 counter, RORg inh)
Cc1ccc(Sc2ncccc2C(=O)NCc2cc([N+](=O)[O-])ccc2O)c(C)c1	ELG1 DNA repair inconclusive, VP16 counter 7.1µM, RORg inh 5µM (no result: FBPA coupling cs)
COc1ccccc1OCC#CCNC1CCCCC1C (stereo unspecified)	none
Cc1ccc(C)c(CN2CCC(n3nccc3NC(=O)CCCc3ccccc3)CC2)c1	ELG1 DNA repair inconclusive
Cc1ccc(NC(=S)NCC(C)CSc2ccc(Cl)cc2)cc1 (stereo unspecified)	ELG1 DNA repair inconclusive, VP16 counter inconclusive, RORg inh 2.82µM
COc1ccccc1C(=O)NNC1=C(C(=O)C(F)(F)F)CCC1	VP16 counter 5µM, RORg inh 0.56µM
O=C1C(Cl)=C(NCCN2CCOCC2)C(=O)c2ccccc21	ELG1 DNA repair inconclusive, VP16 counter inconclusive, RORg inh inconclusive
CCN(CCCCN1C(=O)c2ccccc2C1=O)c1ccc2c(c1)C(=O)N(C)C2=O	ELG1 DNA repair 16µM
CN(c1ccccc1)S(=O)(=O)c1cccc(NC(=O)Cn2cnc3ccccc3c2=O)c1	ELG1 DNA repair inconclusive, RORg inh inconclusive
CCC1(CC)C(=O)C2=C3C1[C@H](C(=O)OC)CC(C(=O)OC)C[C@H]3[C@H]1C(=O)N(c3ccccc3)C(=O)[C@H]1[C@H]2C (stereo partly specified)	none (no result: ELG1 DNA repair, TSHR antagonist)
CC1CCN(Cc2c(C(=O)N/N=C/c3ccccc3O)nnn2-c2nonc2N)CC1	ELG1 DNA repair inconclusive, VP16 counter 7.9µM, RORg inh 10µM
Nc1ccc(Cc2ccc(N)c(O)c2)cc1O	ELG1 DNA repair 9.2µM
CC(=NNC(=O)Cn1ccc(C(F)(F)F)n1)c1ccc(-n2ccnc2)cc1	none (no result: FBPA coupling cs, VP16 counter, RORg inh)
COc1ccccc1NS(=O)(=O)c1cc(NC(=O)COc2ccccc2F)ccc1N1CCOCC1	none (no result: FBPA coupling cs, VP16 counter, RORg inh)
COc1ccc(C(=O)CC(=O)c2ccc(OC)cc2)cc1	ELG1 DNA repair inconclusive, VP16 counter 18µM, RORg inh 13µM
COc1ccc(Cl)cc1N(CC(=O)NCCSc1ccccn1)S(=O)(=O)c1ccccc1	none
Cc1ccc(Nc2nc(N)nc(CCl)n2)c(C)c1	ELG1 DNA repair inconclusive, VP16 counter inconclusive
Cc1cc(C)nc(N/N=C/c2ccccc2OCc2ccc(Br)cc2)n1	ELG1 DNA repair inconclusive, VP16 counter inconclusive, RORg inh 7.1µM
CC(c1ccccc1)n1c(Cn2ncc3ccccc3c2=O)n[nH]c1=S (stereo unspecified)	none
C/C(=N\NC(=O)c1cc(C2CC2)nc2ccccc12)c1ccc(O)cc1O	ELG1 DNA repair inconclusive, VP16 counter 18µM, RORg inh 16µM
Brc1ccc(C[n+]2ccccc2)cc1	none (no result: FBPA coupling cs, VP16 counter, RORg inh)

Screening results as filed in PubChem.
